TRPML1 ag: qHTS for Agonists of the Human Mucolipin Transient Receptor Potential 1 (TRPML1); activation, % (no concentration beside the values); 410,000 compounds, 0.12% hits; TRPML1-expressing cells, Ca2+ dye fluorescence, FDSS; in the data active means activation above about 50%; inconclusive means mostly about 30% to 49%; further: 0% is about no effect
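Calcium fluorescence on an FDSS kinetic reader gave the read-out. Tet-induced TRPML1-DL cells were plated overnight, dye-loaded (Ca8 with quencher, 45-90 min, room temperature, dark), then read 110 s after compound addition, and again 110 s after 4uM final 54-4 (EC80).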
TRPV1 ag: HTS Assay for Compounds that Act as Agonists of the Vanilloid Receptor 1; TRPV1-expressing cells, Fluo-8 calcium influx, agonist mode; 320,000 compounds, 0.19% hits; activation, % at 8.33 µM; Transient receptor potential cation channel subfamily V member 1 (Homo sapiens), Q8NER1; AID 540275, 2011; in the data active means activation above about 80%; inconclusive means between about 30% and that limit; further: 0% is about no effect
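Fluo-8 calcium influx in TRPV1-expressing cells, kinetic read (ex 480/em 520 nm). Compound added and read 3 min for agonist activity, followed by capsaicin at EC20 final and 2 min further read for enhancement.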
TRHR agonist-1: qHTS for Small Molecule Agonists and Allosteric Enhancers of Human TRH Receptor: Primary Screen for Agonists | Thyrotropin-releasing hormone receptor (Homo sapiens), P34981 | TRHR cells, calcium flux fluo-8, FDSS agonist mode | activation, % at 2 µM | 360,000 compounds, 0.18% hits; in the data active means activation above about 30%; further: 0% is about no effect
Target sequence (P34981 whole entry, looked up): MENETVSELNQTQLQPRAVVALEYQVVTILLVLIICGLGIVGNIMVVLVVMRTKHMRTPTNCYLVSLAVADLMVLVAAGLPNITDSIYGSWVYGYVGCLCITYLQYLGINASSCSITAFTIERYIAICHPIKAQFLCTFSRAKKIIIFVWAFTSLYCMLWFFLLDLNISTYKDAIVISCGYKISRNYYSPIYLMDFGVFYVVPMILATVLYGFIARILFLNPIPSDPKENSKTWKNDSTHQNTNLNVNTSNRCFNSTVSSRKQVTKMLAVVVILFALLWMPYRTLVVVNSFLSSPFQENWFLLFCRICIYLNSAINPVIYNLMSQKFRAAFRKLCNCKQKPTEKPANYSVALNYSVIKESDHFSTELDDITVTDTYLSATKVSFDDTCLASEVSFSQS
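Fluo-8-loaded TRHR cells; 10 s baseline, compound added, kinetic Ca2+ fluorescence read 1/s, agonist mode.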
TRPV1 potentiator: HTS Assay for Compounds that Act as Potentiators of the Vanilloid Receptor 1; AID 540277, 2011; Transient receptor potential cation channel subfamily V member 1 (Homo sapiens), Q8NER1; potentiation, % at 8.33 µM; 320,000 compounds, 0.02% hits; TRPV1-expressing cells, Fluo-8 calcium influx, capsaicin EC20 potentiation; in the data active means potentiation above about 80%; inconclusive means between about 30% and that limit; further: 0% is about no effect
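Fluo-8 calcium influx in TRPV1-expressing cells, kinetic read (ex 480/em 520 nm). Compound added and read 3 min for agonist activity, followed by capsaicin at EC20 final and 2 min further read for enhancement.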
TRHR enhancer-1: qHTS for Small Molecule Agonists and Allosteric Enhancers of Human TRH Receptor: Primary Screen for Enhancers; 360,000 compounds, 0.66% hits; Thyrotropin-releasing hormone receptor (Homo sapiens), P34981; enhancement, % at 2 µM; TRHR cells, fluo-8 calcium fluorescence, EC20 TRH enhancement; in the data active means enhancement above about 30%; further: 0% is about no effect
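TRHR-expressing cells loaded with fluo-8 calcium dye were read kinetically (ex 480/em 530) during compound addition, then stimulated with an EC20 of TRH (10 nM final). Enhancement of the Gq-mediated intracellular calcium response was scored.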
TRPML1 blocker: qHTS for Inhibitors of the Human Mucolipin Transient Receptor Potential 1 (TRPML1); Mucolipin-1 (Homo sapiens), Q9GZU1; 390,000 compounds, 0.02% hits; activity change, negative = inhibition, % (concentration not given with the values); TRPML1-inducible cells, Ca2+ dye fluorescence, FDSS; active compounds read low; inhibition of EC80 agonist-evoked calcium signal; AID 624415, 2012; in the data active means activity change below about -50%; inconclusive means between about -30% and that limit;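 further: stimulus is agonist 54-4 at its EC80 concentration; on the % scale 0 is the no-effect control and ±100 the full control effect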
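Calcium fluorescence in TRPML1-DL cells induced overnight with Tet: a 110 s read after compound pin addition, then a 110 s antagonist read after challenge with 54-4 at 4 uM final (EC80).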
TRHR enhancer-2: qHTS for Small Molecule Agonists and Allosteric Enhancers of Human TRH Receptor: Confirmation Screen for Enhancers; shares compounds with TRHR enhancer-1; TRH receptor cell assay, enhancer confirmation qHTS; activity change, negative = inhibition, % at 46.1 µM; 970 tested, under 10 active;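 further: compound effect scored on response to added TRH at EC20 of 10 nM; 0% is about no effect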
TRHR agonist-2: qHTS for Small Molecule Agonists and Allosteric Enhancers of Human TRH Receptor: Confirmation Screen for Agonists | shares compounds with TRHR enhancer-1 | TRHR-expressing cells, agonist activation read-out | Potency, µM (top dose mostly 46.1 µM), without a hit: at the highest dose activation, actives largely listed as activators | 970 compounds, 8% hits | AID 493078, 2011; further: potency means the concentration at half of the fitted maximal effect; 0% is about no effect; nearly all actives have a fitted effect of over 75% in size
Active calls of the source: *; ? = inconclusive; · = not tested or not shown. Rows were chosen to be rich in hits. Some 0.96% of all compounds tested hit in one or more screens of this group. Unless noted, the call rests on the fitted dose curve; in most records, active means well fitted curve in the direction sought with a large enough effect; inconclusive means small, poorly fitted or top-dose-only effect, or another doubt; inactive means no such curve, though single readings can be large; an effect the other way counts as inactive or inconclusive.

SMILES	TRPML1 ag	TRPV1 ag	TRHR agonist-1	TRPV1 potentiator	TRHR enhancer-1	TRPML1 blocker	TRHR enhancer-2	TRHR agonist-2
Cc1cccc(-n2c(O)c(/C=C/C=Nc3ccccc3)c(=O)[nH]c2=O)c1	16.3	4.6	18.7	3.1	-1.8	33.1	·	·
Cc1ccc(-c2nc3ccccc3c(=O)n2-c2ccc(O)cc2)cc1	1.5	3.9	-0.5	3.8	-2.8	-8.2	·	·
C=CCn1c(=O)/c(=C\c2ccccn2)s/c1=C(/C#N)C(=O)NCC1CCCO1 (configuration not stated)	-0.4	29.9	46.3*	-18.0	-9.5	20.0	-0.8	?
Cn1c(O)c(/C=C/C=Nc2ccccc2)c(=O)n(C)c1=S	28.1	9.6	44.6*	-3.0	16.6	9.9	-10.5	30.0%
CC(=O)O[C@H]1CC[C@]2(C=O)C3CC[C@]4(C)[C@@H](C5=CC(=O)OC5)CC[C@]4(O)C3CC[C@]2(O)C1 (some centres not stated)	0.0	·	·	·	·	-2.9	·	·
CN1CCN(c2ccc(N)cc2)CC1	-0.7	-0.2	0.5	11.0	88.6*	7.9	1.8	-0.3%
CC1(C)N([O])C(c2ccc(C(=O)O)cc2)=[N+]([O-])C1(C)C	-0.7	·	·	·	·	·	·	·
C[C@H]1CC[C@@H]2[C@@H](C)[C@H]3C(C[C@H]4C5CC[C@H]6C[C@@H](O)CC[C@]6(C)C5CC[C@]34C)N2C1 (some centres not stated)	0.0	·	·	·	·	-5.4	·	·
O=C(CN1CCOCC1)c1cccc([N+](=O)[O-])c1	-0.1	·	·	·	·	·	·	·
CC(C)CNP(=S)(c1ccccc1)C(C)(C)C (configuration not stated)	·	1.9	0.3	-3.5	43.1*	·	-10.9	1.2%
CC(C)(C)P(=O)(NCc1ccccc1)c1ccccc1 (configuration not stated)	2.2	-0.9	2.5	6.3	4.6	-6.5	·	·
O=c1c2ccccc2nc(-c2ccccc2)n1-c1ccc(O)cc1	1.4	10.6	0.1	2.1	46.5*	?	3.9	-0.7%
CN(C)c1ccc(N=O)cc1	-0.8	·	·	·	·	·	·	·
Cc1ccccc1-n1c(O)c(/C=C/C=Nc2ccccc2)c(=O)[nH]c1=O	8.5	10.0	32.0*	?	-1.6	3.4	?	20.6µM*
NNC(=O)c1ccc(O)cc1	0.2	?	0.0	-12.2	46.6*	-13.2	12.5	-0.7%

Screening data deposited in PubChem by National Center for Advancing Translational Sciences (NCATS).
